# In PMC7862700, “An all-to-all approach to the identification of sequence-specific readers for epigenetic DNA modifications on cytosine”:
# Columns and labels:
# Experiment in all cases: DAPPL (digital affinity profiling via proximity ligation, sequencing); 10 mM Tris-HCl pH 7.5, 50 mM NaCl, 1 mM DTT, 4% glycerol, room temperature, 30 min; GST-TFs on glutathione beads, 16-mer random dsDNA library, 0.1% formaldehyde crosslink after washing; high values mean tight binding
# FLI1 = target: T1, FLI1 (Homo sapiens, UniProt Q01543 1-452); settings: protein: recombinant; tags: N-terminal GST; dsDNA, one strand shown
# T1 sequence: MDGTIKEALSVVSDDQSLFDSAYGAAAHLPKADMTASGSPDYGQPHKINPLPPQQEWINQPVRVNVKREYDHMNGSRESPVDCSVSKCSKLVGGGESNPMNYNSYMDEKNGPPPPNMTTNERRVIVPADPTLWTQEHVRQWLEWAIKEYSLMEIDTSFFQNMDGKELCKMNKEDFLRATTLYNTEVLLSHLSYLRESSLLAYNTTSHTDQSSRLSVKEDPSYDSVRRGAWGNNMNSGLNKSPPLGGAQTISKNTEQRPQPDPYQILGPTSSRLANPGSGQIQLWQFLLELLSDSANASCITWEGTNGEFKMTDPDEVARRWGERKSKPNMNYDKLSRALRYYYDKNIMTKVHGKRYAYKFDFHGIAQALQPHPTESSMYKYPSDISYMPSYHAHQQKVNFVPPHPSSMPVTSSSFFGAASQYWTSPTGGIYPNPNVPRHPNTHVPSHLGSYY
# Procedure, shortened: (§1)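 GST fusions of human transcription factors were expressed in yeast and captured with glutathione beads. Once given DNA barcodes and pooled alongside a tag-only sample, they were incubated for 30 min at room temperature with 200 nmole of a random double-stranded 16-mer DNA library in Tris/NaCl/DTT/glycerol buffer, then washed, crosslinked (0.1% formaldehyde), proximity-ligated, PCR-amplified and sequenced on an Illumina NextSeq500. The binding signal of each hexamer is its read frequency for a factor divided by its frequency for the tag-only sample.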
# ELK1 = target: T2, ELK1 (Homo sapiens, UniProt P19419 1-428); settings: protein: recombinant; tags: N-terminal GST; dsDNA, one strand shown
# T2 sequence: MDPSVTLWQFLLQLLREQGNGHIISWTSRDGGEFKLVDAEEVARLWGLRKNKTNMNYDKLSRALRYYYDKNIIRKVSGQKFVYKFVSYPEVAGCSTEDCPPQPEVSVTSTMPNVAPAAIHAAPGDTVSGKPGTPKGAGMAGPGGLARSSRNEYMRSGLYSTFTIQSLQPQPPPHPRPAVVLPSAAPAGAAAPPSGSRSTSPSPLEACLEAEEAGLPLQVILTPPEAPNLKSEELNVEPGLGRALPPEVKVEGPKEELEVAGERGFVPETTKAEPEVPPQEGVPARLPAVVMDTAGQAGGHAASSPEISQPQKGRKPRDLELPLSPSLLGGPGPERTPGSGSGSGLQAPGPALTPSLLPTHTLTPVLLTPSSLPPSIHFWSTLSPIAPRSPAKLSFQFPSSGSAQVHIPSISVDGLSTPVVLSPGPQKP
# Procedure, shortened: as §1
# GABPA = target: T3, GABPA (Homo sapiens, UniProt Q06546 1-454); settings: protein: recombinant; tags: N-terminal GST; dsDNA, one strand shown
# T3 sequence: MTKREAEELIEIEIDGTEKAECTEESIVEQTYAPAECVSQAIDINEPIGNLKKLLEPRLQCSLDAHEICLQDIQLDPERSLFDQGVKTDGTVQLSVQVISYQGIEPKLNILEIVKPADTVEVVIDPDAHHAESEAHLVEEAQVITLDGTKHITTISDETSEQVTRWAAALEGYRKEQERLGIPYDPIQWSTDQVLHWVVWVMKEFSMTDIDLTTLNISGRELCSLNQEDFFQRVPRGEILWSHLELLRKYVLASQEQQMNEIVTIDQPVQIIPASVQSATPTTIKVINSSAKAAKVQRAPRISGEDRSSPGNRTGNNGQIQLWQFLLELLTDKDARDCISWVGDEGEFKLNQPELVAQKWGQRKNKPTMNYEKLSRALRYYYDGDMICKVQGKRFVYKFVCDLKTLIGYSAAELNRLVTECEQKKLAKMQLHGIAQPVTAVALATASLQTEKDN
# Procedure, shortened: as §1
# ERG = target: T4, ERG (Homo sapiens, UniProt P11308 1-479); settings: protein: recombinant; tags: N-terminal GST; dsDNA, one strand shown
# T4 sequence: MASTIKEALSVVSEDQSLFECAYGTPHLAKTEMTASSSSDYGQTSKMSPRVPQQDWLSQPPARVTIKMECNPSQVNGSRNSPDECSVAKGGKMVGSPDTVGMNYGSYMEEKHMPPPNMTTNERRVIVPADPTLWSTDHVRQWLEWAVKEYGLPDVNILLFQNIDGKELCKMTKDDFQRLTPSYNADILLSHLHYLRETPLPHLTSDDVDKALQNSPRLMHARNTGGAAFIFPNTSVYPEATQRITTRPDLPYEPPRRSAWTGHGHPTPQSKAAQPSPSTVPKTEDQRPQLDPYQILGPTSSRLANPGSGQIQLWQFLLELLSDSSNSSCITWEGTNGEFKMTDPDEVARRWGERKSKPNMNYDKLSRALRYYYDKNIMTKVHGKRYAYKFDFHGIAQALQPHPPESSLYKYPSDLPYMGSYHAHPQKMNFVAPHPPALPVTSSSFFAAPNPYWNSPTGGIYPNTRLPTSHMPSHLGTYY
# Procedure, shortened: as §1
# ELF1 = ELF1 (Homo sapiens, UniProt P32519 1-619); settings: protein: recombinant; tags: N-terminal GST; dsDNA, one strand shown
# Sequence of ELF1 (P32519 whole entry): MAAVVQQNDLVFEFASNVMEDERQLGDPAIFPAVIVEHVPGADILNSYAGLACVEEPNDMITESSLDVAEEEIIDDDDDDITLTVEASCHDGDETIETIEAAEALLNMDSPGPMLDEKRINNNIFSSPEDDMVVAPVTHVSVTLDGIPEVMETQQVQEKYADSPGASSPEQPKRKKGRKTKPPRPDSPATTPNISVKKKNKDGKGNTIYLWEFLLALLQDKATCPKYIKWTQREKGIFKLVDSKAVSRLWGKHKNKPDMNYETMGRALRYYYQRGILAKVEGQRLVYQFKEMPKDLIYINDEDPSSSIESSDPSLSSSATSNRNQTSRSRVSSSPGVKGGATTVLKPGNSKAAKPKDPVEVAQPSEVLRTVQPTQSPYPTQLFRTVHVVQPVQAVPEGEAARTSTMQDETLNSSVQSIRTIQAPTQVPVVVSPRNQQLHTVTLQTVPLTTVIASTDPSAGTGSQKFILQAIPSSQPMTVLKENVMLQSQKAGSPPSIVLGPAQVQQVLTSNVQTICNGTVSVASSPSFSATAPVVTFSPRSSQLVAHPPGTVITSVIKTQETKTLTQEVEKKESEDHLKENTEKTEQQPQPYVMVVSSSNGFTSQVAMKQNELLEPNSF
# Procedure, shortened: as §1
# EHF = target: T5, EHF (Homo sapiens, UniProt Q9NZC4 1-300); settings: protein: recombinant; tags: N-terminal GST; dsDNA, one strand shown
# T5 sequence: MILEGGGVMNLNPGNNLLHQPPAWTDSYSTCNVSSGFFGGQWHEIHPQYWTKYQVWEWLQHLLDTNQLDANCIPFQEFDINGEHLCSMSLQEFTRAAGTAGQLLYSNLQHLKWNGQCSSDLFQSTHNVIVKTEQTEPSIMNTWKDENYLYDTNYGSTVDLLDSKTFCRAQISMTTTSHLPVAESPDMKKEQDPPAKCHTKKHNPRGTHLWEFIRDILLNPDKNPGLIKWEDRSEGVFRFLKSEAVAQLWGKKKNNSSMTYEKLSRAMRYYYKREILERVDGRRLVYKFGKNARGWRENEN
# Procedure, shortened: as §1
# SPI1 = SPI1 (Homo sapiens, UniProt P17947 1-270); settings: protein: recombinant; tags: N-terminal GST; dsDNA, one strand shown
# Procedure, shortened: as §1
# SPIB = SPIB (Homo sapiens, UniProt Q01892 1-262); settings: protein: recombinant; tags: N-terminal GST; dsDNA, one strand shown
# Sequence of SPIB (Q01892 whole entry): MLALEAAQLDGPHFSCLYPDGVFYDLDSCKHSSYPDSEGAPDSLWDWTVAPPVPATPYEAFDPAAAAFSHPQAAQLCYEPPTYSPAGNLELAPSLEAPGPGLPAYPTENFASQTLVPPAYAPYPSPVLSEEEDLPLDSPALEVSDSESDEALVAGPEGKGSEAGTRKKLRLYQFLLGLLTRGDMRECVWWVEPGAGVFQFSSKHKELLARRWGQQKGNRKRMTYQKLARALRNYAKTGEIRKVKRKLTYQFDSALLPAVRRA
# Procedure, shortened: as §1
# ELK3 = target: T6, ELK3 (Homo sapiens, UniProt P41970 1-407); settings: protein: recombinant; tags: N-terminal GST; dsDNA, one strand shown
# T6 sequence: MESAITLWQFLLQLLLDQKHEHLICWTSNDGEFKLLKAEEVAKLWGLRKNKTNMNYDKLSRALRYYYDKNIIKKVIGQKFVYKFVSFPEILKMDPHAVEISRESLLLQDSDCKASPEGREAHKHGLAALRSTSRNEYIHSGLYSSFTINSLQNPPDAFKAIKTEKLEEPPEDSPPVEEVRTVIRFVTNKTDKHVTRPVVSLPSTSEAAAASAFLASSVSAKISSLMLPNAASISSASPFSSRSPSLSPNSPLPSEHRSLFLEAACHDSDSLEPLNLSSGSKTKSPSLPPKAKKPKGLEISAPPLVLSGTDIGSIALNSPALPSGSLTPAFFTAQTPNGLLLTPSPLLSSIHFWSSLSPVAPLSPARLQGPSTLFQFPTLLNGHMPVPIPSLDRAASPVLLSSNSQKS
# Procedure, shortened: as §1
# FEV = target: T7, FEV (Homo sapiens, UniProt Q99581 1-238); settings: protein: recombinant; tags: N-terminal GST; dsDNA, one strand shown
# T7 sequence: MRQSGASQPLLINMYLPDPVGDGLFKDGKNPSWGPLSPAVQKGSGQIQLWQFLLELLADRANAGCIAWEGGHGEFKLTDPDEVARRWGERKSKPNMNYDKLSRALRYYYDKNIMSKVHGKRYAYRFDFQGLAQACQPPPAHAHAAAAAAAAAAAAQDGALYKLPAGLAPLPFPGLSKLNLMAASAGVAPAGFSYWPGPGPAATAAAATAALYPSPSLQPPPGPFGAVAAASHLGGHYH
# Procedure, shortened: as §1
# ETV5 = ETV5 (Homo sapiens, UniProt P41161 1-510); settings: protein: recombinant; tags: N-terminal GST; dsDNA, one strand shown
# Sequence of ETV5 (P41161 whole entry): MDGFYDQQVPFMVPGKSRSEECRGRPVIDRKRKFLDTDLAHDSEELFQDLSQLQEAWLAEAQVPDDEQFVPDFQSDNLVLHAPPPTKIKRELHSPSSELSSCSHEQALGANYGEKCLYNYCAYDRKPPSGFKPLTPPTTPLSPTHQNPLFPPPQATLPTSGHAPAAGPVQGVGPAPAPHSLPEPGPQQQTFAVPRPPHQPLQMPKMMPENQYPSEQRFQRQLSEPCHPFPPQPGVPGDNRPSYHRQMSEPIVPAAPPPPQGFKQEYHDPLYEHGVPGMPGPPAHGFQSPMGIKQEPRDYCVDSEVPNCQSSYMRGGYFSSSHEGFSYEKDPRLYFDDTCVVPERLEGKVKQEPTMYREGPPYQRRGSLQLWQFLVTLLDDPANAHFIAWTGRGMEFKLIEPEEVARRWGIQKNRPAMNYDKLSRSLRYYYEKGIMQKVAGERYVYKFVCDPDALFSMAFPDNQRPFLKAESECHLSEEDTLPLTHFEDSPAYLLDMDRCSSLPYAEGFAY
# Procedure, shortened: as §1
# HSF1 = HSF1 (Homo sapiens, UniProt Q00613 1-529); settings: protein: recombinant; tags: N-terminal GST; chain copies: 3; dsDNA, one strand shown
# Sequence of HSF1 (Q00613 whole entry): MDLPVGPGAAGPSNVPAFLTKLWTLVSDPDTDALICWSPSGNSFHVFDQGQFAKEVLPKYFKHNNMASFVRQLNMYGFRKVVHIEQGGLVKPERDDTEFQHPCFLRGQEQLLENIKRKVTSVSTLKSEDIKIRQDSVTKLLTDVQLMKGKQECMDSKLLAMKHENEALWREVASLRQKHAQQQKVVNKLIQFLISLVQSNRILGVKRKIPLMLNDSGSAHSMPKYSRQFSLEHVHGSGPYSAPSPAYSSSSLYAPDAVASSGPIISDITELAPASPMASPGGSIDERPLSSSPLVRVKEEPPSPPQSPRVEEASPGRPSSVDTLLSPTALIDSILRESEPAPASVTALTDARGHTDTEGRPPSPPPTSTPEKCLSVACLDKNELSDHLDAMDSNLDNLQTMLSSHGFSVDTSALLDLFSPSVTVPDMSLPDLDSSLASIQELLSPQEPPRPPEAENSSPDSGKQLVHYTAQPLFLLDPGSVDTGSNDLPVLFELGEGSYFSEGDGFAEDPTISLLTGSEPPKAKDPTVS
# Procedure, shortened: as §1
# SPIC = target: T8, SPIC (Homo sapiens, UniProt Q8N5J4 1-248); settings: protein: recombinant; tags: N-terminal GST; dsDNA, one strand shown
# T8 sequence: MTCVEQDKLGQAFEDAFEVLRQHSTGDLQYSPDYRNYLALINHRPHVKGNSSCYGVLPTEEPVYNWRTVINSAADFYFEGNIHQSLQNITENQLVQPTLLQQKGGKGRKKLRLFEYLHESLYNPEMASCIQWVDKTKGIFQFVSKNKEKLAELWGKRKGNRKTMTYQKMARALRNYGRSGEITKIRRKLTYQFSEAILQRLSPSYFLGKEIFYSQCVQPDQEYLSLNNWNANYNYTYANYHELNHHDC
# Procedure, shortened: as §1
# ELF4 = ELF4 (Homo sapiens, UniProt Q99607 1-663); settings: protein: recombinant; tags: N-terminal GST; dsDNA, one strand shown
# Sequence of ELF4 (Q99607 whole entry): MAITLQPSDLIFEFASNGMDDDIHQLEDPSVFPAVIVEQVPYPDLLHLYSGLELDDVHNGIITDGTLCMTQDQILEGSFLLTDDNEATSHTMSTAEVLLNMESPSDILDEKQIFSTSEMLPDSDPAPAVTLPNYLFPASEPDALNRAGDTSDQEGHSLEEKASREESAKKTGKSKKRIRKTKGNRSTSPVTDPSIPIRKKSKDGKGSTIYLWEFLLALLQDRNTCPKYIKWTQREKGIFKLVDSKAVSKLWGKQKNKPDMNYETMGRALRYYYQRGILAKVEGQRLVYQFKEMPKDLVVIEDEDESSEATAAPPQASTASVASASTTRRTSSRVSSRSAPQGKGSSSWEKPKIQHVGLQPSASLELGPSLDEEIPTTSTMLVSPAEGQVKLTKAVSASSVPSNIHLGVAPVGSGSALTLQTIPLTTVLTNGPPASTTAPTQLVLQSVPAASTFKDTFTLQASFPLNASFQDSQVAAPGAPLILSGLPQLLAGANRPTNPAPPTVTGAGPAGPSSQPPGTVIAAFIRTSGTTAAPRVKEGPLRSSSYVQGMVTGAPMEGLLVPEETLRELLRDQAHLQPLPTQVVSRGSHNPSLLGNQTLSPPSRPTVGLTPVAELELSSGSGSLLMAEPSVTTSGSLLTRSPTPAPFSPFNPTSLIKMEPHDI
# Procedure, shortened: as §1
# ELK4 = target: T9, ELK4 (Homo sapiens, UniProt P28324-2 1-405); settings: protein: recombinant; tags: N-terminal GST; dsDNA, one strand shown
# T9 sequence: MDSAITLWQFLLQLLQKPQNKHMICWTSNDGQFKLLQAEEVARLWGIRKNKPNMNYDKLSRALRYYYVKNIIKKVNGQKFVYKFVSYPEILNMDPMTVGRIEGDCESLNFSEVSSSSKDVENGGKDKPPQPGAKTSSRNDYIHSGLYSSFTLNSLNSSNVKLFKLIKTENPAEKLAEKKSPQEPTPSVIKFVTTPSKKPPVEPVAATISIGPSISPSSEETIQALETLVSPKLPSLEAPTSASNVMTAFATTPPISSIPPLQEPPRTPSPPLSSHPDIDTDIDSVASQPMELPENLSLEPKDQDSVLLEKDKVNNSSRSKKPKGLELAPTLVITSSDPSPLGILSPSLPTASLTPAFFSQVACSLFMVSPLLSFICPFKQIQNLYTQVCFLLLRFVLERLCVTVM
# Procedure, shortened: as §1
# ETV2 = target: T10, ETV2 (Homo sapiens, UniProt O00321 1-342); settings: protein: recombinant; tags: N-terminal GST; dsDNA, one strand shown
# T10 sequence: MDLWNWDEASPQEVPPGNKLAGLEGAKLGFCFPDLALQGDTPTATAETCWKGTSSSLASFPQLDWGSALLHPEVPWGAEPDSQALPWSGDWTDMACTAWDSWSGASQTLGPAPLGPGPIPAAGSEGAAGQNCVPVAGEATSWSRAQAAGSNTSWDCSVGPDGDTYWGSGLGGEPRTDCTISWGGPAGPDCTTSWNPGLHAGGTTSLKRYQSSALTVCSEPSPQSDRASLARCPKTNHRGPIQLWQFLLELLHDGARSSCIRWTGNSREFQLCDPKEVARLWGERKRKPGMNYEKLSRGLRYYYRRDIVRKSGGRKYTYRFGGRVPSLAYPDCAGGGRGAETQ
# Procedure, shortened: as §1
# ELF3 = target: T11, ELF3 (Homo sapiens, UniProt P78545 1-371); settings: protein: recombinant; tags: N-terminal GST; dsDNA, one strand shown
# T11 sequence: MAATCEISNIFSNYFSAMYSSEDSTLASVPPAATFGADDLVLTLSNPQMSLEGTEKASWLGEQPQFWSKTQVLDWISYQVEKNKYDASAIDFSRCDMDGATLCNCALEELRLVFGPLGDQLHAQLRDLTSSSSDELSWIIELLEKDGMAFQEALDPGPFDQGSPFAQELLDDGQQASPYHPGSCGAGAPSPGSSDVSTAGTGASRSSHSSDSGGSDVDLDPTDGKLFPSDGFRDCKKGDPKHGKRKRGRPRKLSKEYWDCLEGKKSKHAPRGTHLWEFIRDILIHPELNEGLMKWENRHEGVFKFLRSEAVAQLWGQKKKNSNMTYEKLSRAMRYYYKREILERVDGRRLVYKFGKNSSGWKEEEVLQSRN
# Procedure, shortened: as §1
# CRX = CRX (Homo sapiens, UniProt O43186 1-299); settings: protein: recombinant; tags: N-terminal GST; dsDNA, one strand shown
# Sequence of CRX (O43186 whole entry): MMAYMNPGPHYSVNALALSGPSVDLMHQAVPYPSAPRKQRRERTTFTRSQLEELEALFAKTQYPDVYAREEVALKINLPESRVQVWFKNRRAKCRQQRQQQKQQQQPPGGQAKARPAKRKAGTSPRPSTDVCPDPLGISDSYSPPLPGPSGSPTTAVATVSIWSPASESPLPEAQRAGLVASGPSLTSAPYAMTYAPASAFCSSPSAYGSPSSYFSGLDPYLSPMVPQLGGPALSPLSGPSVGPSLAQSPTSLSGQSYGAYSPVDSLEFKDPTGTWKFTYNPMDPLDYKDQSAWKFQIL
# Procedure, shortened: as §1
# ETV1 = ETV1 (Homo sapiens, UniProt P50549 1-477); settings: protein: recombinant; tags: N-terminal GST; dsDNA, one strand shown
# Sequence of ETV1 (P50549 whole entry): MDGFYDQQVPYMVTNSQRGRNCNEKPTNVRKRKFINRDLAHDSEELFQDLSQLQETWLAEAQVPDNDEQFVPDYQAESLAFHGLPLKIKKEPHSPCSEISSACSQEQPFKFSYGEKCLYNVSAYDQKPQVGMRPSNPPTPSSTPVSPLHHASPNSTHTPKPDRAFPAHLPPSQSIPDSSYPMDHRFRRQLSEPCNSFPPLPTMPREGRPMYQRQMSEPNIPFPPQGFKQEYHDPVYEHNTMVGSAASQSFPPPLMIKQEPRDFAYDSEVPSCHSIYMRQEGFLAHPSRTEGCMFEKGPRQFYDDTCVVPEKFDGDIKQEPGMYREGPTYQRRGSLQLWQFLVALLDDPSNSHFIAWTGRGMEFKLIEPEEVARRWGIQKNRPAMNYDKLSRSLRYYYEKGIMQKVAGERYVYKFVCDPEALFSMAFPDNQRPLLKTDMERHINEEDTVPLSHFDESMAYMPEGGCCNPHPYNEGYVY
# Procedure, shortened: as §1
sequence,measurement,setting,value
CTGTTC,binding signal,FLI1,"1.47 fold enrichment (6-mer frequency, TF over GST control)"
same,binding signal,ELK1,"1.42 fold enrichment (6-mer frequency, TF over GST control)"
same,binding signal,GABPA,"1.38 fold enrichment (6-mer frequency, TF over GST control)"
same,binding signal,ERG,"1.39 fold enrichment (6-mer frequency, TF over GST control)"
same,binding signal,ELF1,"1.38 fold enrichment (6-mer frequency, TF over GST control)"
same,binding signal,EHF,"1.47 fold enrichment (6-mer frequency, TF over GST control)"
same,binding signal,SPI1,"1.42 fold enrichment (6-mer frequency, TF over GST control)"
same,binding signal,SPIB,"1.39 fold enrichment (6-mer frequency, TF over GST control)"
same,binding signal,ELK3,"1.47 fold enrichment (6-mer frequency, TF over GST control)"
same,binding signal,FEV,"1.33 fold enrichment (6-mer frequency, TF over GST control)"
same,binding signal,ETV5,"1.39 fold enrichment (6-mer frequency, TF over GST control)"
same,binding signal,HSF1,"1.38 fold enrichment (6-mer frequency, TF over GST control)"
same,binding signal,SPIC,"1.44 fold enrichment (6-mer frequency, TF over GST control)"
same,binding signal,ELF4,"1.42 fold enrichment (6-mer frequency, TF over GST control)"
same,binding signal,ELK4,"1.19 fold enrichment (6-mer frequency, TF over GST control)"
same,binding signal,ETV2,"1.38 fold enrichment (6-mer frequency, TF over GST control)"
same,binding signal,ELF3,"1.63 fold enrichment (6-mer frequency, TF over GST control)"
same,binding signal,CRX,"1.07 fold enrichment (6-mer frequency, TF over GST control)"
same,binding signal,ETV1,"1.46 fold enrichment (6-mer frequency, TF over GST control)"
